# Screening results deposited in PubChem by Broad Institute.
# A selection: hits, their analogues and other compounds. The true share with any hit is near 2.2%.
# MITF TRPM1 inh – MITF TRPM1 promoter inhibition in SK-MEL-5 cells; SK-MEL-5 TRPM1 promoter luciferase, 24 h; inhibition, % at 12.5 µM; 330,000 compounds, 0.83% hits;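 active = mean inhibition across replicates of 60% or more, whatever share of single replicates reaches that level; inconclusive = some that reach 60%, reason not given; inactive = mean inhibition across replicates below 60%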
# LMP1 NFkB inh – Epstein-Barr LMP1 NF-kappaB reporter inhibition | LMP1-induced NF-kappaB luciferase reporter cells, luminescence | inhibition, % at 12.5 µM | 350,000 compounds, 0.69% hits | AID 504558; in the data active = inhibition above about 41%; inconclusive = no clear call, values can overlap the other calls;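 also: 0% = neutral control wells and 100% = reference inhibitor control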
# LGR2 inh – Drosophila LGR2 receptor signaling inhibition; HEK293 LGR2, CRE-luciferase, bursicon-stimulated, 4 h; 380,000 compounds, 0.35% hits; AID 720647; inhibition, % at 9.99 µM;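 active = drop in luminescence signal, shown as inhibition above about 50% in the replicate tests, limit read from the data, passing the limit was not always enough; inconclusive = probably only some replicates passing the limit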;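 also: agonist challenge used bursicon conditioned medium at about half maximal strength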
# Shn3 3UTR inh – reduces Shn3 3'UTR luciferase signal in osteoblasts; 360,000 compounds, 0.52% hits; inhibition, % at 12.5 µM; Clone20 osteoblast Shn3 3'UTR firefly luciferase, 24 h; AID 588674;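 active = mean inhibition of at least 75% with every replicate also reaching 75%; inconclusive = mean inhibition at least 75% but some replicate below; inactive = mean inhibition below 75%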;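 also: 0% = median of neutral control wells and 100% = pilot-screen positive control compound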
# EWS-Fli inh – blocks EWS/Fli oncoprotein-driven transcription | inhibition, % at 12.6 µM | 350,000 compounds, 0.67% hits | A673 NR0B1-luciferase reporter, viability-normalised;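 active = mean inhibition of at least 50% after viability correction, with every replicate also passing that limit; inconclusive = mean reaches 50% but only one of two replicates passes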;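 also: firefly luciferase signal divided by Alamar Blue viability fluorescence both relative to DMSO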
# PAX8 inh HTS – PAX8 transcriptional activity inhibition. RMG-I TPO-luciferase reporter, SteadyGlo, 24 h. inhibition, % at 12.6 µM. 360,000 compounds, 1.2% hits. AID 652154;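 active = mean replicate inhibition at least 60% with every replicate also reaching 60%; inconclusive = only one of the two criteria is met; inactive = mean below 60% and not all replicates reaching 60%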;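 also: luciferase light reporting Pax8 driven TPO promoter activity; plate controls were median of neutral control wells for no effect and mitoxantrone controls for full effect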
# Numbers without * were called inactive; u = inconclusive; x = no result shown; ! = not active in a repeat.
SMILES,MITF TRPM1 inh,LMP1 NFkB inh,LGR2 inh,Shn3 3UTR inh,EWS-Fli inh,PAX8 inh HTS
Cc1ccccc1S(=O)(=O)N1C[C@@H]2N[C@H](C1)C2c1ccc(-c2cccc(C#N)c2)cc1 (stereo partly specified),x,x,u,x,5,94*!
O=C(N[C@H]1CC[C@@H](CCNS(=O)(=O)c2ccc(Cl)cc2)O[C@@H]1CO)c1cccnc1,x,x,3,x,-5,-16
Fc1cccc(Cl)c1/C=C/c1cnc2ccccc2n1,3,1,91*,11,82*,-5
O=C(C[C@@H]1CC[C@H]2[C@@H](COC[C@@H](O)CN2Cc2ccc(Oc3ccccc3)cc2)O1)N1CCN(c2ccccc2)CC1,x,x,18,x,36,64*
O=C(C[C@@H]1CC[C@H]2[C@@H](COC[C@@H](O)CN2Cc2ccccc2)O1)N[C@H]1CCN(Cc2ccccc2)C1,x,x,-12,x,-3,9
COc1ccc(C(=O)N2C=Cc3ccccc3C2C#N)cc1 (stereo unspecified),x,9,0,11,-1,-2
Cn1cccc1C(=O)NC(=O)COC(=O)c1ccc(S(C)(=O)=O)c([N+](=O)[O-])c1,86*,-1,x,98*,x,x
Cc1ccccc1C(=O)N/N=C/c1ccc([N+](=O)[O-])s1,94*,-7,24,-3,x,x
O=C(COc1cccc(NC(=O)c2cccc([N+](=O)[O-])c2)c1)c1ccc(F)cc1,-2,9,x,24,x,x
COc1cccc(C#Cc2ccc([C@H]3[C@@H](CO)N4C(=O)CN(C(=O)c5ccncc5)C[C@@H]34)cc2)c1,x,x,14,x,-7,6
C[C@@H]1CCCCO[C@@H](CN(C)Cc2ccc3c(c2)OCO3)[C@H](C)CN([C@H](C)CO)C(=O)c2cc(NC(=O)Nc3cccc4ccccc34)ccc2O1,x,x,3,x,71*,37
C[C@@H]1CCCCO[C@H](CN(C)S(=O)(=O)c2ccc(F)cc2)[C@H](C)CN([C@H](C)CO)C(=O)c2cc(NS(=O)(=O)c3ccc(Cl)cc3)ccc2O1,x,x,8,x,6,45
CCC(=O)N1CCN(c2ccc(-n3c(=O)ccc4cnc5ccc(-c6cnc7ccccc7c6)cc5c43)cc2C(F)(F)F)CC1,x,x,33,x,45,71*
COC(=O)C1=CN(c2ccc(F)cc2)C(N)=C(C#N)C1c1cccc(F)c1 (stereo unspecified),x,x,7,x,24,18
CC(C)OCCCNC(=O)C1CCC(CNS(=O)(=O)c2ccc(Cl)cc2)CC1 (stereo unspecified),-8,0,1,13,x,16
CC(=O)NC[C@@H]1[C@@H](c2ccc(-c3ccccc3)cc2)[C@H](CO)N1C(=O)C1CC1,x,x,-5,x,6,-22
Cc1ccc([C@@H]2CC(=O)[C@@H]3CN(S(=O)(=O)c4ccccc4C)[C@H](c4ccc(Cl)cc4)C[C@@H]3N2S(=O)(=O)c2ccc(C)cc2)cc1,x,-12,u,91*,-8,15
O=C1N(CCS(=O)(=O)c2ccccc2)Cc2ccccc2C[C@@]12N=C(c1ccc(OCCCO)cc1)O[C@H]2c1ccccc1,x,x,x,x,6,94*
COCC(=O)Nc1ccc2c(c1)C(=O)N(C)[C@@H]1CC[C@@H](CC(=O)NCCc3ccccc3)O[C@H]1CO2,x,x,11,x,-3,-15
CCOC(=O)N1CCN(C(=O)c2ccc(Cn3c(=S)[nH]c4cc5c(cc4c3=O)OCO5)cc2)CC1,63*,-2,x,8,x,4
CCCCOc1ccc(C)cc1CN(CCO)CCO,-7,0,x,0,x,x
CN(C)c1ccc(/C=C/c2c([N+](=O)[O-])c(=O)n(C)c(=O)n2C)cc1,7,6,13,-23,-11,19
COc1ccc(-c2nsc3c(N4CCCCC4)ncnc23)cc1,65*,31,x,61,x,76*
O=S(=O)(Nc1ccc(-c2csc(-c3ccccc3)n2)cc1)c1ccc(F)cc1,-2,-3,x,16,x,x
C[C@@H]1CCCCO[C@@H](CN(C)S(=O)(=O)c2ccccc2)[C@H](C)CN([C@H](C)CO)C(=O)c2cc(NS(=O)(=O)c3cccs3)ccc2O1,x,x,-3,x,-11,27
SMILES,MITF TRPM1 inh,LMP1 NFkB inh,LGR2 inh,Shn3 3UTR inh,EWS-Fli inh,PAX8 inh HTS
COc1ccc(-c2csc(N3CCN(c4cc(C)nc5ccccc45)CC3)n2)cc1OC,73*,31,x,37,30,36
O=[N+]([O-])c1ccc(-[n+]2ccc3ccccc3c2)c([N+](=O)[O-])c1,89*,11,-4,-66,43,47
Cc1cccc(N2CC(O)(c3cccs3)[N+]3=C2CCCC3)c1C (stereo unspecified),-7,2,21,90*,1,17
CC1CCCC(C)N1c1nnc(NC(=O)c2cc(-c3ccc(Br)cc3)on2)s1 (stereo unspecified),x,-1,x,-4,3,-4
Oc1c(C(Nc2nc3ccccc3s2)c2ccco2)ccc2cccnc12 (stereo unspecified),33,61*,x,75,x,x
C[C@@H]1CN([C@@H](C)CO)C(=O)c2cc(NC(=O)Nc3cccc4ccccc34)ccc2O[C@@H](C)CCCCO[C@@H]1CN(C)CC1CCCCC1,x,x,-10,x,82*,9
Cc1cc(Br)ccc1NC(=O)CNC(=O)Cn1ncc(Cl)c(Cl)c1=O,94*,83*,74*,58,27,9
COc1cc(C(=O)Nc2ccc3nc(N4CCN(C)CC4)cc(C)c3c2)cc(OC)c1OC,x,-22,21,-1,-4,1
O=C(N/N=C\c1ccccc1)c1ccccc1-n1cccc1,11,-1,-9,-15,2,-1
CC(C)CCNC(=O)C(c1ccncc1)N(Cc1cccs1)C(=O)Cn1nnc(-c2ccc(F)cc2)n1 (stereo unspecified),76*,13,x,48,x,80*
CS(=O)(=O)N(Cc1ccc(Cl)cc1)c1ccc(C(=O)NCc2ccccn2)cc1,8,-8,17,6,2,-4
COc1cccc(/C=C2\SC(=S)N(CCCC(=O)NC3=NCCS3)C2=O)c1,12,3,-3,20,x,x
COc1ccc(-c2cc(C(=O)N3CCCC3)no2)cc1,19,50*,75*,4,42,-1
COc1ccc(-n2nc3c(N4CCC(C(=O)NCC(C)c5ccccc5)CC4)nnc(C)c3c2C)cc1 (stereo unspecified),68*,1,3,u,x,57
C[C@H](CO)N1C[C@H](C)[C@H](CN(C)C(=O)C2CCCCC2)Oc2ncc(C#CC3CCCC3)cc2C1=O,x,x,3,x,0,-8
CCCC(=O)Nc1ccc2c(c1)C(=O)N(C)[C@H]1CC[C@@H](CC(=O)NCc3ccccc3F)O[C@@H]1CO2,x,x,-3,x,5,-1
CCCCC[n+]1ccn(C2=C([O-])c3ccccc3C(=O)/C2=N\S(=O)(=O)c2ccccc2)c1,94*,1,x,7,x,52
CCOC(=O)N=Nc1c(O)n(CC(=O)OC)c2ccccc12,0,-5,-25,-15,x,-28
COc1ccc(S(=O)(=O)N2CC[C@H]3[C@@H](CO)N(C)c4ccc(C5=CCCCC5)cc4[C@H]32)cc1,x,x,4,x,5,-17
CCCCc1ccc(NC(=O)c2cnccn2)cc1,-40,24,65*,-10,0,-27
